# Source: PubChem BioAssay (National Center for Advancing Translational Sciences (NCATS))
# Hits are enriched below; roughly 19% of the tested compounds scored in any of these assays.
# HT1080 IDH1KD tx = toxicity to HT-1080 IDH1 knockdown cells (counter line) | HT-1080 IDH1 knockdown viability, ATP luminescence, 48 h | actives 2% (n = 360,000) | Potency, µM (titrated, usually from 46.1 µM), without a hit: at the highest dose activity, negative = toxicity, usual class: cytotoxic | AID 686971;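 also: 0% = DMSO wells and -100% = cell-free medium wells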
#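 Using the IDH1-knockdown HT-1080 line run in the same batch and compound series as the NT line, viability after 48 h at 37 °C was determined by CellTiter-Glo luminescence and expressed as % activity.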
# HT1080NT lethal = kills 2HG-producing HT-1080-NT fibrosarcoma cells; HT-1080-NT fibrosarcoma viability, CellTiter-Glo ATP luminescence, 48 h; Potency, µM (top dose mostly 46.1 µM), without a hit: at the top dose activity, negative = less viability, usual class: cytotoxic; actives 1.6% (n = 360,000);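 also: NT is the 2HG producing partner of a matched IDH1 knockdown line; 0% = DMSO-treated cells and -100% = media-only wells without cells; nearly all actives have a fitted effect of over 55% in size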
#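 Compounds were tested in concentration-response format on HT-1080-NT cells for 48 hours at 37 degrees C. Cell viability came from CellTiter-Glo luminescence; curves were classified by r2, response magnitude and activity.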
# KB-V1 cytotox = kills drug-selected multidrug resistant KB-V1 cells; KB-V1 MDR cells viability, CellTiter-Glo, 72 h; Potency, µM (highest dose often 46.1 µM), usual class: cytotoxic; actives 3.4% (n = 400,000); also: nearly all actives have a fitted effect of over 60% in size
#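 In this primary screen, KB-V1 cells overexpressing P-gp are incubated with library compounds (lowest to highest concentration) for 72 h at 37 degrees C before a luminescent ATP viability read.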
# TDP1 cell CPT = DT40-hTDP1 cell growth loss with CPT | chicken DT40 Tdp1-/-;hTDP1 cells + 20 nM CPT, ATP luminescence, 48 h | Potency, µM (doses to about 46.2 µM), for inactives: top-dose activity change, negative = growth inhibition, actives largely listed as inhibitors | actives 12% (n = 420,000) | AID 686979; also: nearly all actives have a fitted effect of over 55% in size
#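 Chicken DT40 Tdp1-/- cells stably complemented with human TDP1 were seeded at 400 cells/well in medium containing 20 nM camptothecin, exposed to pin-transferred compounds, and grown at 37 °C for at least 48 hr. Viability was read as ATP luminescence.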
# KB-3-1 tox = kills parental KB-3-1 adenocarcinoma cells | KB-3-1 viability, CellTiter-Glo ATP luminescence, 72 h | Potency, µM (series often up to 46.1 µM), hits mostly cytotoxic | actives 1.4% (n = 400,000); also: nearly all actives have a fitted effect of over 60% in size
#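 Viability of parental KB-3-1 cells, measured by CellTiter-Glo luminescence, followed a 72 h incubation at 37 °C with pinned compounds in phenol-red-free DMEM containing 10% FBS.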
# TDP1 cell noCPT = qHTS for Inhibitors of human tyrosyl-DNA phosphodiesterase 1 (TDP1): qHTS in cells in absence of CPT. Potency, µM (doses to about 46.2 µM), for inactives: at the top dose activity change, negative = growth inhibition, most hits filed as inhibitors. DT40 Tdp1-/- hTDP1 cells, no CPT, ATP luminescence, 48 h. actives 15% (n = 420,000); also: nearly all actives have a fitted effect of over 55% in size
#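 Chicken DT40 Tdp1-/- cells stably complemented with human TDP1 were seeded at 400 cells/well with DMSO in place of 20 nM camptothecin. After compound pinning, cells grew at least 48 hr at 37 °C; viability read by CellTiter-Glo luminescence.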
# Starred values were filed as active, the others as inactive; i = inactive; u = inconclusive; x = no result given; [ ] = dose if it differs, or a comment. Calls follow the shape of the dose curve; as a rule, active = well fitted curve in the direction sought with a large enough effect; inconclusive = small, poorly fitted or top-dose-only effect, or another doubt; inactive = no such curve, though single readings can be large; an effect the other way counts as inactive or inconclusive. Unless noted, % is scaled to controls: 0 for no effect and ±100 for the full control effect; potency is read from the fitted curve at half-maximal effect.
SMILES,HT1080 IDH1KD tx,HT1080NT lethal,KB-V1 cytotox,TDP1 cell CPT,KB-3-1 tox,TDP1 cell noCPT
O=C(NCCc1ccccc1)C1CCCN(C(=O)Nc2ccc(F)cc2)C1 (configuration not stated),-9%,-4%,u,6.5µM*,u,6.5µM*
COc1cccc(NC(=O)Cn2c(=O)n(-c3ccccc3)c(=O)c3c2c2cc(OC)ccc2n3C)c1,x,x,i,-13%,i,-9%
COc1ccc(-c2oc3c4c2C(=O)OCCOC4CCC3)cc1 (configuration not stated),16%,9%,i,-14%,i,u
CC(=O)N(CCC1(C(C)C)CCOC(C)(C)C1)Cc1ccco1 (configuration not stated),-2%,-3%,12µM*,u,i,-20%
CC=C1OC(n2cnc3c(N)ncnc32)C(O)C1O (configuration not stated),4%,12%,i,u,i,u
COc1ncnc2c1ncn2CCCN1CCN(C(=O)C2CC2)CC1,4%,6%,i,-7%,i,8%
COc1ccc(C(C(=O)NC(C)(C)C)N(C(=O)CCC(=O)Nc2cc(C)on2)c2cc(C)cc(C)c2)cc1 (configuration not stated),-6%,-19%,15µM*,u,i,21µM*
C=CCOC(=O)C1=C[C@@H](c2ccccc2)[C@H](CCCO)[C@@H](OCC)O1,u,u,i,15µM*,i,u
CCCCNC(=O)c1ccc(C)c(NC(=O)C2=C(C)OCCS2)c1,-13%,-8%,i,-4%,i,13%
CCOC(=O)c1c(NC(=O)CC2SC(=NC)N(C)C2=O)sc(C)c1C (configuration not stated),2%,-3%,10µM*,1%,i,-19%
COc1ccc(-c2cnc(C)o2)cc1S(=O)(=O)Nc1ccc(C)c(N(C)C)c1,x,x,i,3%,i,-8%
NC(=O)c1nsc(C(=O)N(c2ccccc2)C(C(=O)NCc2ccc(F)cc2)c2ccc(O)cc2)c1N (configuration not stated),-23%,-23%,i,21µM*,i,18µM*
COc1cc(/C=N/NC(=O)c2ccc3c(c2)OCCO3)c(Br)c(Br)c1O,-1%,2%,i,-12%,i,u
CN1C2=CC=CC=CC2=[N+](C)C12C([N+](=O)[O-])=CC(=[N+]([O-])[O-])C=C2[N+](=O)[O-] (configuration not stated),2.1µM*,u,i,u,i,2.1µM*
COc1ccc(NS(=O)(=O)c2cc(S(C)(=O)=O)ccc2C)cc1,21%,3%,i,0%,i,-19%
CC1(C(=O)NC2CCCCCCC2)CCC(=O)N1Cc1cccnc1 (configuration not stated),2%,0%,i,-7%,i,-26%
COc1ccc(-n2ccn(Cc3ccccc3Cl)c(=O)c2=O)cc1OC,x,x,x,8%,x,-18%
CCOC(=O)c1cccc(NC(=O)CN2CCN(c3ccc(OC)cc3)CC2)c1,9%,2%,21µM*,-11%,i,u
CCN(CC)C(=O)Cn1cc(SCC(=O)Nc2cccc(F)c2)c2ccccc21,x,x,u,-6%,i,-13%
O=C(CSc1n[nH]c(-c2ccccn2)n1)Nc1ccccc1,21µM*,u,i,23µM*,u,u
CC(C)N(C(=O)CSc1nc2ccccc2n1Cc1ccc(F)cc1)C(C)C,u,-26%,u,23µM*,u,u
CCc1nc2ccc(C(=O)NCc3cccs3)cn2c1N(CC)Cc1cccc(Br)c1,u,u,u,21µM*,u,12µM*
CC1(C(=O)NS(=O)(=O)c2cccc(F)c2)CCN1C(=O)CC1CCCCC1 (configuration not stated),7%,10%,i,0%,i,-12%
O=C(CCSCc1ccccc1F)N1CCN(c2ccccn2)CC1,9%[9.24 µM],2%,u,-17%,i,-22%
CC1=C(C(=O)N2CCCCCC2)CC(CC(=O)NCCCN(C)C)C(=O)N1CCCN1CCCC1=O (configuration not stated),16%,6%,i,8%,x,2%
SMILES,HT1080 IDH1KD tx,HT1080NT lethal,KB-V1 cytotox,TDP1 cell CPT,KB-3-1 tox,TDP1 cell noCPT
CCc1cccc(C)c1NC(=O)CO/N=C(\C)c1cc2ccccc2o1,-20%,-12%,u,18µM*,i,23µM*
COCC#Cc1ccc2c(c1)O[C@@H](CN(C)S(=O)(=O)c1cccc(F)c1)[C@@H](C)CN([C@H](C)CO)S2(=O)=O,-1%,-5%,i,u,i,18µM*
COc1cccc(NC(=S)N2CCN(c3ccc([N+](=O)[O-])cc3)CC2)c1,2%,1%,i,6.5µM*,i,10µM*
Oc1ccc(/C=N/N2CCCCC2)c(O)c1O,3%,7%,i,5.8µM*,i,10µM*
CC(=O)Nc1cc(-c2ccoc2)cn2c(-c3ccccc3)cnc12,-20%,-2%,i,1µM*,i,0.92µM*
CCOc1ccc(NS(=O)(=O)c2ccc(-c3cnc(C4CC4)o3)cc2)cc1,u,u,16µM*,u,u,9.2µM*
COc1ccc(/C=C2/Sc3ccc(C(=O)NCCN4CCCCCC4)cc3NC2=O)cc1,-1%,-7%,u,3.7µM*,i,3.3µM*
FC(F)(F)c1nnc(-c2ccccc2)nc1N1CCCC1,0%,1%,i,-3%,i,1%
CCN(CC)c1ccc(NC(=O)COc2ccccc2C#N)cc1S(=O)(=O)Nc1ccccc1OC,-13%,-17%,i,2.6µM*,i,2.3µM*
